The list is not random: actives were taken first. Their share in the collection is about 19%.
IL1B secr inh: blocks inflammasome-driven IL-1 beta release; THP-1 LPS/ATP IL-1B secretion, AlphaLISA, 16 h; active compounds read low; activity change, % at 57.5 µM; 360,000 compounds, 4.7% hits; in the data active means activity change below about -50%; inconclusive means mostly about -30% to -49%
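THP-1 cells pretreated 1 hr with compounds (up to 57.5 uM final), then stimulated with LPS (250 ng/mL final) plus ATP (1.25 mM final); secreted IL-1B measured by AlphaLISA after 16 hr, decreased signal indicating inhibition.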
ELG1 repair inh: ELG1-dependent DNA repair inhibition; 330,000 compounds, 2.3% hits; HEK293T ELG1-luciferase reporter, luminescence, 16 h; DNA damage induced by 5-fluorouridine; Potency, µM (titrated, usually from 46.1 µM), without a hit: at the top dose activity change, negative = inhibition, most hits filed as inhibitors; AID 504467; further: potency means the concentration at half of the fitted maximal effect; nearly all actives have a fitted effect of over 55% in size
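Luminescence from the luciferase reporter, measured 30 min after ONE-Glo reagent at room temperature, was the read-out. Beforehand, 2,000 cells per well were exposed for 16 hr at 37 °C to 5-fluorouridine together with compound or vehicle.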
HT1080NT lethal: kills 2HG-producing HT-1080-NT fibrosarcoma cells. HT-1080-NT fibrosarcoma viability, CellTiter-Glo ATP luminescence, 48 h. Potency, µM (series often up to 46.1 µM), inactives show top-dose activity, negative = less viability, hits mostly cytotoxic. 360,000 compounds, 1.6% hits. AID 686970;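 further: NT is the 2HG producing partner of a matched IDH1 knockdown line; potency means the concentration at half of the fitted maximal effect; 0% = DMSO-treated cells and -100% = media-only wells without cells; nearly all actives have a fitted effect of over 55% in size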
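A 48-hour cytotoxicity screen used HT-1080-NT cells plated 2 hours before compound delivery. ATP-based CellTiter-Glo luminescence measured viability, normalized to DMSO and no-cell controls.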
DT40 TDP1 no CPT: qHTS for Inhibitors of human tyrosyl-DNA phosphodiesterase 1 (TDP1): qHTS in cells in absence of CPT. DT40 Tdp1-/- hTDP1 cells, no CPT, ATP luminescence, 48 h. Potency, µM (highest dose often 46.2 µM), inactives show at the highest dose activity change, negative = growth inhibition, hits mostly inhibitors. AID 686978, 2013. 420,000 compounds, 15% hits; further: potency means the concentration at half of the fitted maximal effect; nearly all actives have a fitted effect of over 55% in size
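Stably hTDP1-transfected Tdp1-null chicken DT40 cells were treated with library compounds minus camptothecin and grown for at least 48 hr at 37 °C, after which cellular ATP was quantified by luminescence.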
HT1080 IDH1KD tx: kills HT-1080 cells with IDH1 knockdown; AID 686971; HT-1080 IDH1 knockdown viability, ATP luminescence, 48 h; 360,000 compounds, 2% hits; Potency, µM (series often up to 46.1 µM), without a hit: at the highest dose activity, negative = toxicity, most hits filed as cytotoxic;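 further: potency means the concentration at half of the fitted maximal effect; 0% = DMSO wells and -100% = cell-free medium wells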
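HT-1080-IDH1KD cells (IDH1 knocked down), 750/well in RPMI with 5% FBS, treated with compound 48 h at 37 degrees C. Viability by CellTiter-Glo luminescence, normalised to DMSO and no-cell wells; concentration-response curves classed.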
TDP1 cell CPT: DT40-hTDP1 cell growth loss with CPT; Potency, µM (titrated, usually from 46.2 µM), for inactives: at the top dose activity change, negative = growth inhibition, most hits filed as inhibitors; 420,000 compounds, 12% hits; chicken DT40 Tdp1-/-;hTDP1 cells + 20 nM CPT, ATP luminescence, 48 h; AID 686979; further: potency means the concentration at half of the fitted maximal effect; nearly all actives have a fitted effect of over 55% in size
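Cell growth measured by CellTiter-Glo luminescence after a minimum 48 h, 37 C compound exposure with 20 nM CPT in Tdp1-knockout DT40 cells stably expressing hTDP1, seeded 400/well; qHTS titration format.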
* hit, by the source's call; ? = inconclusive; nt = no result given; [ ] = dose if it differs, or a comment. Unless noted, the call rests on the fitted dose curve; in most records, active means well fitted curve in the direction sought with a large enough effect; inconclusive means small, poorly fitted or top-dose-only effect, or another doubt; inactive means no such curve, though single readings can be large; an effect the other way counts as inactive or inconclusive. Unless noted, on the % scale 0 is the no-effect control and ±100 the full control effect.

SMILES | IL1B secr inh | ELG1 repair inh | HT1080NT lethal | DT40 TDP1 no CPT | HT1080 IDH1KD tx | TDP1 cell CPT
O=c1c2c3c(sc2ncn1/N=C/c1ccc(Br)o1)CCCC3 | ? | -16.0% | -5.8% | -15.2% | 5.0%[9.24 µM] | -4.4%
C=CC[C@H](CC(=O)N(CCO)Cc1ccccc1)C(=O)N[C@@H](C)COC(=O)[C@H](CC=C)CC(=O)OC(C)(C)C | 5.0 | 23.1µM* | 1.2% | ? | 3.2% | ?
CC(C)c1ccc(Nc2nc(Nc3ccc(Cl)cc3)nc(N3CCOCC3)n2)cc1 | nt | nt | nt | 11.2µM* | nt | ?
CCOC(=O)c1ccc(N2C(=O)c3n[nH]c(-c4ccco4)c3C2c2ccc(C(=O)OC)cc2)cc1 (centres undefined) | nt | nt | nt | 14.6µM* | nt | 25.9µM*
Cc1ccccc1CN1CCN(CC(=O)NCc2ccccc2Cl)C1=O | nt | nt | nt | -20.7% | nt | 0.6%
Cc1ccc2nc(-c3ccccc3)cc(C(=O)N3CCN(c4ccccc4O)CC3)c2c1 | -23.3 | ? | 0.0% | ? | ? | ?
CCOC(=O)C1CCCN(C(=O)c2ccc(Cl)c(S(=O)(=O)N3CCc4ccccc43)c2)C1 (centres undefined) | 45.2 | nt | -5.6% | 13µM* | -18.9% | ?
Cc1ccc(S(=O)(=O)N(C)C)cc1NC(=O)c1c(-c2c(F)cccc2Cl)noc1C | 12.1 | 25.9µM* | -1.1% | -22.4% | -9.8% | -13.4%
COc1cc(-c2ccno2)ccc1S(=O)(=O)N1CCN(c2ccc(C(C)=O)cc2)CC1 | nt | nt | nt | 14.6µM* | nt | ?
Fc1ccc(CNc2ccc(N3CCN(Cc4ccccc4)CC3)cc2)cc1 | ? | 7.3µM* | -26.5% | ? | -14.5% | ?
N/C(=N\C(=S)Nc1ccccc1)c1ccccc1 | 16.1 | ? | -10.7% | 16.4µM* | -2.2% | ?
CCOC(=O)c1ccc(NC(=O)CCc2c(C)nc3nc[nH]n3c2=O)cc1 | nt | nt | nt | 2.0% | nt | 13.3%
Cn1c(-c2ccncc2)nc2cc(C(=O)N3CCCC3c3nccs3)cc(NC(=O)C3CCC3)c21 (centres undefined) | nt | nt | nt | -15.3% | nt | -12.5%[9.04 µM]
Cc1ccc(NC(=O)Nc2nnc(SCC(=O)N(C(C)C)C(C)C)s2)cc1 | nt | nt | nt | 16.4µM* | nt | 18.4µM*
CCOc1ccc(CNC(=O)C2CCCN(c3nn4cc(-c5ccc(OC)cc5)nc4s3)C2)cc1 (centres undefined) | nt | nt | nt | 18.4µM* | nt | 16.4µM*
OC[C@]1(O)OC[C@@H](O)[C@H](O)[C@@H]1O | nt | nt | nt | 0.4% | nt | -27.4%
CCN(C(=O)c1ccc(Cl)cc1[N+](=O)[O-])c1ccccc1C | 4.4 | -7.3% | -2.2% | 14.6µM* | 2.6% | 16.4µM*
COc1ccc(NC(=O)COC(=O)CCNC(=O)c2ccco2)cc1Cl | -6.3 | 0.0% | 0.7% | 2.0% | 5.8% | 0.2%
CCc1ccc(N(C)S(=O)(=O)c2ccc3[nH]cc(C(=O)NCC4CCCO4)c(=O)c3c2)cc1 (centres undefined) | nt | nt | nt | 14.6µM* | nt | ?
Cc1ccc(-c2nnc(SCC(=O)N3CC(C)CC(C)C3)o2)cc1C (centres undefined) | 5.3 | -4.7% | 7.1% | 20.6µM* | 3.9% | 25.9µM*
CCc1cccc(CC)c1NC(=O)CSc1nnc(C2CC2)n1C | -8.7 | 16.0% | 16.5% | 5.8% | 17.6% | 16.1%
O=C(Nc1ccc(F)cc1)c1cc(-c2ccncc2)nc2c(Cl)cccc12 | -11.2 | ? | -9.3% | ? | -17.4% | ?
O=C(Nc1nc2c(F)cccc2s1)c1ccc(S(=O)(=O)N2CCOCC2)cc1 | nt | nt | nt | -4.0% | nt | ?

Source: PubChem
